# Measurements reported in PubChem BioAssay (Tox21).
# Inconclusive results are not listed. Calls of active or inactive are those of the source. The call rests on the fitted dose curve.
# Biological target: Acetylcholinesterase (Homo sapiens) (UniProt P22303)
# Test: Acetylcholinesterase (AChE) small molecule antagonists: fluorescence cell-based qHTS assay (AID 1347398); further: nearly all actives have a fitted effect of over 50% in size
# Details: SH-SY5Y cells; Potency: AChE activity; outcome: AChE activity; series mostly up to 115 µM; activity change, negative = inhibition: at the top concentration
# Method in brief: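 SH-SY5Y, 2,000 cells/well, attached overnight; cmpd 30 min 37 C; acetylthiocholine/Thiolite Green cocktail 40 min RT; fluorescence Ex/Em 490/520 nm.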
# On the % scale 0 is the no-effect control and ±100 the full control effect.
# Acetylcholinesterase (Homo sapiens), sequence (P22303 whole entry, looked up): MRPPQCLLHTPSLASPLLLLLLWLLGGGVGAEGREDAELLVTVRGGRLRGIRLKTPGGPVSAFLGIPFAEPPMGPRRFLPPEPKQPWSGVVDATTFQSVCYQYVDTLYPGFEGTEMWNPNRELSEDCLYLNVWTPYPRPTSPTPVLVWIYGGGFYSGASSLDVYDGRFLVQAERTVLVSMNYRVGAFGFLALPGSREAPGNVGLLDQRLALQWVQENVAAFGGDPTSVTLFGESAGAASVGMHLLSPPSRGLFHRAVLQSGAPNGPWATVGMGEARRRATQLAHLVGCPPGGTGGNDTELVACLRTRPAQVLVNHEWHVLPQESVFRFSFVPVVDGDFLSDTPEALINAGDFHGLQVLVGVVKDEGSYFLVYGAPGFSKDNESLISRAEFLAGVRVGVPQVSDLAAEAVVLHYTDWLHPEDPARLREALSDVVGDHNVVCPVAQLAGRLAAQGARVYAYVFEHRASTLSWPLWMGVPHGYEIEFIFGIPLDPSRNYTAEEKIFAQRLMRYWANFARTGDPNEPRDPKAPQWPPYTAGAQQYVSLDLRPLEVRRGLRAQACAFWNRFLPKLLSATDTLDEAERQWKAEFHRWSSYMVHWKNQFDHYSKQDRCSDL
SMILES,Potency,"activity change, negative = inhibition"
O=C1CCCC1,inactive,
Cc1nc(C2CCCCC2)c(-c2ccc(S(N)(=O)=O)c(F)c2)o1,,-0.101% [at 53.7 µM] (inactive)
CN(C)C(=O)CNC(=O)Cc1ccccc1,,6.18% [at 53.7 µM] (inactive)
NS(=O)(=O)O,inactive,
CCCCCCC(C)(C)S,inactive,
CC(C)NCC(O)COc1ccc(COCCOC(C)C)cc1 (centres undefined),,-6.9% [at 53.7 µM] (inactive)
COC(c1ccccc1)(c1ccccc1)[C@H](Oc1nc(C)cc(C)n1)C(=O)O,,2.39% [at 53.7 µM] (inactive)
CCCCCCCO,inactive,
CNC(=O)NC,,2.95% (inactive)
CC1(C)O[C@@H]2C[C@H]3[C@@H]4C[C@H](F)C5=CC(=O)C=C[C@]5(C)[C@@]4(F)[C@@H](O)C[C@]3(C)[C@]2(C(=O)CO)O1,inactive,
NC(=O)N/N=C/c1ccc([N+](=O)[O-])o1,inactive,
C[C@H](CCC(=O)O)[C@H]1CC[C@H]2[C@@H]3[C@H](O)C[C@@H]4C[C@H](O)CC[C@]4(C)[C@H]3CC[C@]12C,,-0.0354% (inactive)
CCCCCCCCNC,,8.53% (inactive)
OCCc1ccccc1,inactive,
CC(=O)CC(=O)Nc1ccccc1,inactive,
OCc1ccccc1,inactive,
O[C@@H]1CO[C@H]2[C@@H]1OC[C@@H]2O,,6.07% [at 53.7 µM] (inactive)
OCCN1C[C@H](O)[C@@H](O)[C@H](O)[C@H]1CO,,7.22% [at 53.7 µM] (inactive)
NNS(=O)(=O)c1ccc(Oc2ccc(S(=O)(=O)NN)cc2)cc1,,6.31% (inactive)
Cc1ccc(C=O)cc1,,2.39% [at 53.7 µM] (inactive)

SMILES,Potency,"activity change, negative = inhibition"
CCCC[O][Al]([O]CCCC)[O]CCCC,,5.75% (inactive)
CN1Cc2c(N)cccc2C(c2ccccc2)C1 (centres undefined),inactive,
Oc1cc(O)c2c(c1)O[C@H](c1ccc(O)c(O)c1)[C@H](O)C2,,1.89% [at 53.7 µM] (inactive)
CN(C)C(=O)NC1(c2ccccc2)CCN(CCC[C@]2(c3ccc(Cl)c(Cl)c3)CCCN(C(=O)c3ccccc3)C2)CC1,,-16% [at 23.8 µM] (inactive)
COC(=O)[C@@H]1CC2=CC(=O)CC[C@]2(C)[C@@]23O[C@@H]2C[C@@]2(C)[C@@H](CC[C@@]24CCC(=O)O4)[C@H]13,,1.79% [at 53.7 µM] (inactive)
O=C(/C=C/c1ccccc1)OCCCc1ccccc1,,-4.09% (inactive)
NC(=O)c1ccccc1O,inactive,
C=C[Si](OC(=C)C)(OC(=C)C)OC(=C)C,,-0.0371% (inactive)
NC[C@H]1O[C@H](O[C@H]2[C@H](O[C@@H]3O[C@H](CO)[C@@H](O)[C@H]3O)C(O)[C@H](N)C[C@@H]2N)[C@H](N)[C@@H](O)[C@@H]1O (some centres undefined),,8.04% [at 10.5 µM] (inactive)
Oc1ccc(OCc2ccccc2)cc1,inactive,
Cc1ncc(CSSCc2cnc(C)c(O)c2CO)c(CO)c1O,,1.6% [at 53.7 µM] (inactive)
CCC(Cc1c(I)cc(I)c(N)c1I)C(=O)O (centres undefined),inactive,
COc1cc(CNC(=O)CCCC/C=C/C(C)C)ccc1O,,-13.3% (inactive)
O=C(O)c1ccc2cc(C(=O)O)ccc2c1,,-0.914% (inactive)
O=c1cc(O)c(Cl)c[nH]1,,5.99% [at 53.7 µM] (inactive)
CC1(C)O[C@H]2CC(=O)OC[C@]23[C@H]2CC[C@@]4(C)[C@H](c5ccoc5)OC(=O)[C@H]5O[C@]54[C@]2(C)C(=O)C[C@@H]13,,1.37% [at 53.7 µM] (inactive)
CCCCCCCCCCC(=O)O,,-8.14% (inactive)
Cc1c(Cn2ccnc2)c2ccccc2n1CCC(=O)O,,6.32% [at 53.7 µM] (inactive)
C/C=C/c1ccc(OC)c(OC)c1,,-1.46% (inactive)
